# Bioassay records from PubChem BioAssay.
# RXFP1 antagonist: RXFP1 (human) relaxin receptor antagonism. Q9HBX9. HEK293-RXFP1, relaxin-stimulated cAMP HTRF, 30 min; active compounds read low. activity change, negative = inhibition, % at 57.5 µM. 0.59% of 350,000 active;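 active = activity change of -60% or lower, but not beyond a set lower limit; inconclusive = change between -60% and -40%, or beyond the set limit; inactive = change above -40%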; also: % is scaled to controls: 0 for no effect and ±100 for the full control effect
# Target sequence (Q9HBX9 whole entry, looked up): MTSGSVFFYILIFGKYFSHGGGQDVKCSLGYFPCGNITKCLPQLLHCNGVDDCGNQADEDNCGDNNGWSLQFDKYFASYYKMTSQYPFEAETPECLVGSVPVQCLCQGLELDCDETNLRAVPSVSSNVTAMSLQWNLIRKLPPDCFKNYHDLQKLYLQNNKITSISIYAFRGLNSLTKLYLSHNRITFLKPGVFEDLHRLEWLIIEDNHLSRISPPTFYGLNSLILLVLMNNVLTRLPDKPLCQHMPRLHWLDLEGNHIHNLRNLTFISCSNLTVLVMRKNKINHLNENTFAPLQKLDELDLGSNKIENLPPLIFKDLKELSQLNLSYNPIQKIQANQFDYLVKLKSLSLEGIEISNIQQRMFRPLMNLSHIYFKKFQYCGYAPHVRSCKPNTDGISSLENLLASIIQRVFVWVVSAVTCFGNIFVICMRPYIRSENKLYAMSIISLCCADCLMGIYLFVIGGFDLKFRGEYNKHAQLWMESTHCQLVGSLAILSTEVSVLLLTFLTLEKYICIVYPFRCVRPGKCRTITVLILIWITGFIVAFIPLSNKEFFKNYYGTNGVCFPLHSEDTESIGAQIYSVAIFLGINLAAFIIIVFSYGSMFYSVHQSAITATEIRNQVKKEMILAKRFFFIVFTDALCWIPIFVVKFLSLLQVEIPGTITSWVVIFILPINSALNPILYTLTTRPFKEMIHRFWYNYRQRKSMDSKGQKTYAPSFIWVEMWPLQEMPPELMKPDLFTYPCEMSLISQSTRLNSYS
# PTHR1 ag: activates the human parathyroid hormone receptor PTHR1; 0.075% of 410,000 active; HEK293 GP2 PTHR1 cells, GloSensor cAMP luminescence, 1 h; Q03431; AID 743266; Potency, µM (titrated, usually from 115 µM), for inactives: at the top dose activation, actives largely listed as activators; also: potency is read from the fitted curve at half-maximal effect; nearly all actives have a fitted effect of over 55% in size
#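 HEK-293-derived GP2 cells expressing PTHR1 and a GloSensor cAMP reporter, 3,000/well, plated overnight, given luciferin plus IBMX (each 0.5 mM as added) for 1 h at 37 °C, then compound for 1 h at 37 °C. Luminescence was read after 15 min at room temperature.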
# TSHR antagonist: human thyrotropin receptor antagonism | P16473 | activity change, negative = inhibition, % at 11.5 µM | 0.2% of 330,000 active | TSHR-expressing cells, TSH-stimulated cAMP HTRF, 2 h; active compounds read low;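 active = activity change below a set negative limit, meaning inhibition stronger than a set level, cut at about -70% in these data; inconclusive = activity change between two set negative limits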; also: % is scaled to controls: 0 for no effect and ±100 for the full control effect
#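 TSHR-expressing cells were treated with compounds, then stimulated with TSH at EC80 (4nM final) for 2 hours at 37 deg C. Cellular cAMP was measured by HTRF competition between lysate cAMP and cAMP-d2 for a cryptate-labelled anti-cAMP antibody.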
# RXFP1 agonist: RXFP1 (human) receptor agonism; Q9HBX9; HEK293T-RXFP1 cAMP TR-FRET, 30 min; response scale: percent of porcine relaxin response, buffer zero; Potency, µM (top dose mostly 57.5 µM), without a hit: at the top dose activation, actives largely listed as activators; 0.3% of 370,000 active; AID 2676; also: potency is read from the fitted curve at half-maximal effect; % is scaled to controls: 0 for no effect and ±100 for the full control effect; nearly all actives have a fitted effect of over 60% in size
#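 cAMP rise read by TR-FRET after 30 min, 37C compound exposure (up to 58 uM) in RXFP1-transfected HEK293 cells with Ro 20174 present. EC50 from Hill-equation fits, with 29 nM porcine relaxin as 100% and buffer as basal.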
# NPSR antagonist: blocks cAMP signaling of the human neuropeptide S receptor | Q6W5P4 | CHO-NPSR cells, cAMP TR-FRET, antagonist mode | Potency, µM (series often up to 38.3 µM), inactives show at the highest dose activity change, negative = inhibition, hits mostly inhibitors | 1% of 220,000 active | AID 1461; also: potency is read from the fitted curve at half-maximal effect; % is scaled to controls: 0 for no effect and ±100 for the full control effect; nearly all actives have a fitted effect of over 50% in size
# TCR activator: activators of T cell receptors; primary human leukocytes, anti-CD3, IL-2 HTRF, 48 h; Potency, µM (titrated, usually from 9.22 µM), for inactives: at the top dose activation of IL-2 secretion, hits mostly activators; 330,000 tested, under 10 active; AID 504894; also: % of control where 0% means no effect
#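 Human primary leukocytes + a-CD3 beads + cpd, 48 hr; IL-2 in supernatant by HTRF (ex 320nm / em 665nm). No co-stimulatory signal supplied.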
# Starred values were filed as active, the others as inactive; i = inactive; ? = inconclusive; . = no result shown; [ ] = another dose, or the depositor's remark. This is one part of a sample in which hits are shown more often than they occur. Unless noted, calls follow the shape of the dose curve; as a rule, active = well fitted curve in the direction sought with a large enough effect; inconclusive = small, poorly fitted or top-dose-only effect, or another doubt; inactive = no such curve, though single readings can be large; an effect the other way counts as inactive or inconclusive.
SMILES,RXFP1 antagonist,PTHR1 ag,TSHR antagonist,RXFP1 agonist,NPSR antagonist,TCR activator
C[N+]1(CC(=O)NNc2c3ccccc3nc3ccccc23)CCOCC1,.,.,-33.9,5.3%,-38.8%,.
N#CC(C#N)=c1ccc2c(c1)NC1(CCCCC1)N=2,.,-87.8%,-12.6,-13.3%,10µM*,11.2%
COc1ccc(CCNC(=O)CCCn2nc(C)c3sc4ccccc4c3c2=O)cc1OC,-18.1,-26.9%,.,14.3%,.,.
Cc1ccc(C(=O)c2cc(O)c(O)c([N+](=O)[O-])c2)cc1,-39.3,.,.,.,.,.
CCCCNC(=O)c1ccc(Cn2c(=S)[nH]c3c([nH]c4ccc(OC)cc43)c2=O)cc1,-85.1*,i,-1.7,3.5%,-56.7%,-1.1%[46.1 µM]
O=C(CN1CCN(C(c2ccccc2)c2ccccc2)CC1)NCc1ccccc1,-74.2*,i,12.6,-1.9%,?,.
CN(C)c1ccc(/C=C/c2cccc[n+]2[O-])cc1,-5.1,-18.3%,-7.6,0.8%,-3.0%,-2.5%
O=C(Nc1ccc2nc(SCC(=O)N3CCCC3)sc2c1)c1ccc(F)cc1,-26.4,i,.,4.2%,.,.
CC(C)N1CCc2c(sc(NC(=O)c3ccc4ccccc4c3)c2C(N)=O)C1,-73.8*,i,-3.2,-2.6%,.,2.8%
CC(C)(C)OC(=O)NCCc1nnc(SCc2ccccc2Cl)o1,2.9,-33.2%,-7.6,1.9%,-15.4%[46.1 µM],-15.6%
NS(=O)(=O)c1ccc(CCNC(=O)C2CCN(c3ncnc4c3nc3n4CCCCC3)CC2)cc1,15.1,i,12.2,15.8µM*,.,-9.4%
CC(C)C(=O)OCc1cccc(OC(=O)[C@@H]2N3C(=O)[C@@H](NC(=O)Cc4ccccc4)[C@H]3SC2(C)C)c1,-17.8,.,.,.,.,.
CN1/C(=C\C(=O)c2cccnc2)C(C)(C)c2ccccc21,-22.7,i,-4.1,-0.8%,11.4%,-2.4%[46.1 µM]
CCCSc1nsc(NC(=O)Nc2ccc(F)cc2F)n1,0.4,-38.4%,-118.5*,0.0%,.,.
COc1ccc2c(c1)[nH]c1c(N3CCN(Cc4ccc5c(c4)OCO5)CC3)ncnc12,-12.7,-31.5%,-38.3,-2.5%,12.6µM*,4.8%
C[C@@H]1CC=C[C@H]2[C@H]1C(=O)N(Cc1ccccc1)[C@H]2c1ccc(F)c(Br)c1,.,.,-5.8,0.0%,3.98µM*,.
O=C(COC(=O)c1ccccc1C(=O)c1ccc(Cl)c([N+](=O)[O-])c1)NC1CCCCCC1,-37.2,-19.3%[57.5 µM],?,1.2%,10µM*,-3.7%
NC(=O)C1CCN(c2nc(-c3ccccc3Cl)cs2)CC1,.,.,4.6,.,.,.
Cc1ccc(C)c(Nc2nn3c(=O)c4ccc(C(=O)N(C)Cc5ccccc5)cc4nc3s2)c1,-17.4,i,.,12.9%,.,.
O=C(COC(=O)/C=C/c1ccccc1)NCc1ccc(Cl)cc1,-7.5,i,-1.0,0.1%,10.7%,-3.3%[46.1 µM]
CCOC(=O)c1ccccc1NC(=O)N1CC(C)Oc2ccc(C)cc21 (centres undefined),?,i,.,-0.2%,.,.
CNC(=O)c1nnsc1S(=O)(=O)c1ccc(Cl)cc1,-82.8*,-28.1%,?,-2.8%,?,1.4%
Cc1ncc([N+](=O)[O-])n1C,6.4,.,.,.,.,.
O=C(OCC(=O)N1CCN(C(=O)c2ccco2)CC1)c1cc(-c2ccc(Cl)c(Cl)c2Cl)nc2ccccc12,-6.7,-8.6%,-16.6,-0.9%,10µM*,-0.2%
COc1ccc(C(=O)Nc2cc(C(=O)c3ccccc3)c(C)oc2=O)cc1,-23.9,-16.4%,-4.9,0.6%,?,3.6%
SMILES,RXFP1 antagonist,PTHR1 ag,TSHR antagonist,RXFP1 agonist,NPSR antagonist,TCR activator
CS(=O)(=O)N(CC(=O)Nc1ccc(Br)cc1)c1ccccc1Br,.,i,.,-0.6%,.,.
O=C1C(Cl)=C(N2CCN(c3ccccc3[N+](=O)[O-])CC2)C(=O)c2ccccc21,.,i,-19.5,1.8%,10µM*,5.8%[46.1 µM]
C=C(C)COc1ccc(-c2[nH]ncc2-c2ccc(OC)cc2)c(O)c1,-63.9*,i,3.1,2.7%,-39.2%,-9.1%
C=C(C)COc1ccc(-c2[nH]ncc2-c2ccccc2)c(O)c1,-29.8,-1.0%[57.5 µM],-11.3,-0.3%,?,3.7%
COc1ccc(C)cc1NC(=O)C1COc2ccccc2C1 (centres undefined),-14.0,-12.6%,.,-0.2%,.,.
O=C1/C(=C/c2cccs2)SC(=S)N1N1CCOCC1,-96.0*,-8.0%,-6.8,-0.2%,2.7%[7.67 µM],0.2%
COc1cc(OC)cc(-n2nnnc2SCC(=O)NC2CCCC2)c1,2.0,i,-6.2,3.3%,-8.4%[46.1 µM],-3.7%
CCc1ccc2[nH]c(=O)c(CN(CCN(CC)CC)C(=S)NCc3ccco3)cc2c1,-10.3,-30.0%,2.0,0.1%,?,-3.8%
COc1ccc(NC(=S)N(CCCN2CCOCC2)C(C)c2cc3cccc(OC)c3o2)cc1 (centres undefined),-12.9,i,-75.9*,-0.7%,-44.6%,7.5%
O=S(=O)(Nc1c(S(=O)(=O)c2ccccc2)c2nc3ccccc3nc2n1C1CCCCC1)c1ccccc1,-71.6*,-29.0%,-36.4,5.0%,-48.3%,-15.5%
CC1COC(Cn2c3ccccc3c3ccccc32)O1 (centres undefined),-13.5,-10.1%,4.4,3.2%,-20.3%,9.4%
Nc1ccn([C@@H]2O[C@H](CO)[C@@H](O)C2(F)F)c(=O)n1,-7.9,.,.,.,.,.
CCOC(=O)c1c(S(=O)(=O)N2CCC(C(=O)Nc3cccc(C)n3)CC2)c(C)n(C)c1C,-0.8,-4.9%,.,0.1%,.,.
CCCSC(=S)c1c(C)[nH]n(-c2ccccc2)c1=O,-70.3*,-27.4%,-22.6,0.3%,?,-4.7%
CCS(=O)(=O)c1ccc(OC)c(C(=O)OC)c1,-26.7,.,.,.,.,.
OC1(c2ccc(Cl)cc2)CCNCC1,-30.4,.,.,.,.,.
O=C(COCc1cc(-c2ccc3c(c2)OCO3)on1)Nc1cccc(O)c1,-15.1,-10.8%,.,4.7%,.,.
CN(Cc1ccccc1)S(=O)(=O)c1ccc(OCC(=O)NCc2ccccn2)cc1,1.5,-19.2%,-103.8*,0.6%,.,-0.1%
COc1ccc(N)c2c1C(=O)c1ccccc1C2=O,-18.9,-4.2%,-22.1,1.2%,12.6µM*,3.7%[46.1 µM]
Cc1ccc(F)c([C@H]2[C@H]3C=CC[C@@H](C)[C@@H]3C(=O)N2Cc2ccccc2)c1,.,-24.7%,-1.2,1.0%,?,2.3%
COc1ccc(NC(=S)N(C(C)C)C2CCN(C(C)C)CC2)cc1Cl,.,.,-80.9*,-0.6%,.,.
CCCC(=O)OCOC(=O)C1=C(C)NC(C)=C(C(=O)OC)C1c1cccc(Cl)c1Cl (centres undefined),4.4,.,.,.,.,.
CCC(Sc1ccc2nnc(-c3cccnc3)n2n1)C(=O)OC (centres undefined),22.4,?,9.4,14.1µM*,19.6%,3.5%
CCCC(=O)NC(c1ccc(Cl)cc1Cl)c1ccc2cccnc2c1O (centres undefined),-61.6*,-2.1%,-15.0,1.8%,.,1.3%
